Screens deposited in PubChem by National Center for Advancing Translational Sciences (NCATS).
Shown is part of a subset that was picked to be rich in hits.
HT1080-NT tox = qHTS for induction of synthetic lethality in tumor cells producing 2HG: qHTS for the HT-1080-NT fibrosarcoma cell line. HT-1080-NT fibrosarcoma viability, CellTiter-Glo ATP luminescence, 48 h. Potency, µM (highest dose often 46.1 µM), hits mostly cytotoxic. actives 1.6% (n = 360,000). AID 686970, 2013;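 also: NT is the 2HG producing partner of a matched IDH1 knockdown line; nearly all actives have a fitted effect of over 55% in size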
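Luminescent CellTiter-Glo readout after 48 hours of compound exposure at 37 degrees C defined viability of HT-1080-NT cells. Activity was normalized to DMSO wells and cell-free media wells; concentration-response curves were fitted and assigned curve classes.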
IL-1B inflam inh = qHTS for Inhibitors of Inflammasome Signaling: IL-1-beta AlphaLISA Primary Screen | THP-1 LPS/ATP IL-1B secretion, AlphaLISA, 16 h; active compounds read low | actives 4.7% (n = 360,000) | activity change, % at 57.5 µM; in the data active = activity change below about -50%; inconclusive = mostly about -30% to -49%
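Secreted IL-1B measured by AlphaLISA bead assay after 16 h compound exposure of THP-1 cells; compounds (final up to 57.5 uM) added 1 h before LPS (250 ng/mL) and ATP (1.25 mM) stimulation; lower signal means less secretion.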
ALOX12 inh = Primary qHTS assay for inhibitors of human arachidonate 12S-lipoxygenase (ALOX12): Round 2; Polyunsaturated fatty acid lipoxygenase ALOX12 (Homo sapiens), P18054; purified 12hLO, xylenol orange hydroperoxide absorbance; Potency, µM (top dose mostly 108 µM), most hits filed as inhibitors; actives 1.1% (n = 580,000); AID 1671190, 2021
Target sequence (P18054 whole entry, looked up): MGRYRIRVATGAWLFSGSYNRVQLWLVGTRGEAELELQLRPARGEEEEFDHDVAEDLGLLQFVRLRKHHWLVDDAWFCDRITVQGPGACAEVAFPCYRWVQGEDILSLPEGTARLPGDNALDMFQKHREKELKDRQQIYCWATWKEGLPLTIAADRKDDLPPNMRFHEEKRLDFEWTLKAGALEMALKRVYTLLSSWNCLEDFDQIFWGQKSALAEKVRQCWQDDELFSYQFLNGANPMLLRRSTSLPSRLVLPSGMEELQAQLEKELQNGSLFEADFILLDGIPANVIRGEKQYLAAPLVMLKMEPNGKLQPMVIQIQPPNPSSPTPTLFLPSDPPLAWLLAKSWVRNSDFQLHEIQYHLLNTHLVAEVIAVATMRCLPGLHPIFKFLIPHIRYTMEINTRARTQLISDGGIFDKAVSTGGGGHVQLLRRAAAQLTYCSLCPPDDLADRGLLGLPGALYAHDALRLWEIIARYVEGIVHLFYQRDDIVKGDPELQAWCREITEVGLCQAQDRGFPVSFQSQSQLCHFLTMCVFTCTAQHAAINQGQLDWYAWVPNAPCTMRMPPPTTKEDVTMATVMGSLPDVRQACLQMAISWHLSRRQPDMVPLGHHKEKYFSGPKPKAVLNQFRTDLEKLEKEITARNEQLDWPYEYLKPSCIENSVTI
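Purified human 12hLO (150 nM final) in 25 mM Hepes, 0.01% Triton X-100, pH 7.0 was preincubated 15 min at room temperature with compound. Then 40 uM arachidonic acid was added, 30 min. Hydroperoxide was read by Fe-XO absorbance ratio 573/405 nm.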
TDP1 cell noCPT = qHTS for Inhibitors of human tyrosyl-DNA phosphodiesterase 1 (TDP1): qHTS in cells in absence of CPT; DT40 Tdp1-/- hTDP1 cells, no CPT, ATP luminescence, 48 h; Potency, µM (titrated, usually from 46.2 µM), hits mostly inhibitors; actives 15% (n = 420,000); AID 686978, 2013; also: nearly all actives have a fitted effect of over 55% in size
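Seeded 400 DT40-hTDP1 cells/well (vehicle DMSO, no 20 nM CPT); pinned compounds; ≥48 hr at 37 °C; CellTiter-Glo luminescence as viability measure.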
HT1080 IDH1KD tx = qHTS for induction of synthetic lethality in tumor cells producing 2HG: qHTS for the HT-1080-IDH1KD cell line. Potency, µM (doses to about 46.1 µM), actives largely listed as cytotoxic. HT-1080 IDH1 knockdown viability, ATP luminescence, 48 h. actives 2% (n = 360,000)
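Assay cells: HT-1080 with IDH1 knockdown, 750 per well, RPMI/5% FBS. Exposure: 48 h at 37 °C following 2 h pre-incubation. Read: CellTiter-Glo luminescence; fitted concentration-response, curve class assigned.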
DT40 TDP1 CPT = qHTS for Inhibitors of human tyrosyl-DNA phosphodiesterase 1 (TDP1): qHTS in cells in presence of CPT; chicken DT40 Tdp1-/-;hTDP1 cells + 20 nM CPT, ATP luminescence, 48 h; Potency, µM (series often up to 46.2 µM), usual class: inhibitors; actives 12% (n = 420,000); AID 686979, 2013; also: nearly all actives have a fitted effect of over 55% in size
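Cell growth measured by CellTiter-Glo luminescence after a minimum 48 h, 37 C compound exposure with 20 nM CPT in Tdp1-knockout DT40 cells stably expressing hTDP1, seeded 400/well; qHTS titration format.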
Hits are given with their value; [ ] = another dose, or the depositor's remark. Unless noted, calls follow the shape of the dose curve; as a rule, active = well fitted curve in the direction sought with a large enough effect; inconclusive = small, poorly fitted or top-dose-only effect, or another doubt; inactive = no such curve, though single readings can be large; an effect the other way counts as inactive or inconclusive.

Oc1c(CN2CCOCC2)cc(COCc2ccccc2)c2cccnc12 was read as HT1080-NT tox inconclusive, IL-1B inflam inh inactive, ALOX12 inh inconclusive, TDP1 cell noCPT 4.1µM, HT1080 IDH1KD tx 13µM and DT40 TDP1 CPT 4.6µM.
Screening Cc1ccsc1-c1nc(CSCC(=O)N2CCN(c3ccccc3)CC2)c(C)o1 returned HT1080-NT tox inactive, IL-1B inflam inh inactive, ALOX12 inh inactive, TDP1 cell noCPT inconclusive, HT1080 IDH1KD tx inactive and DT40 TDP1 CPT 15µM.
Screening CC1(C)Cc2c(sc3[nH]c(=S)n(Cc4ccco4)c(=O)c23)CO1 returned HT1080-NT tox inconclusive, IL-1B inflam inh inconclusive, ALOX12 inh inconclusive, TDP1 cell noCPT inconclusive, HT1080 IDH1KD tx inconclusive and DT40 TDP1 CPT 21µM.
O=C(Nc1ccc(Br)cn1)c1ccc2nccnc2c1 was read as HT1080-NT tox inactive, IL-1B inflam inh inactive, ALOX12 inh inactive, TDP1 cell noCPT 18µM, HT1080 IDH1KD tx inactive and DT40 TDP1 CPT 13µM.
Screening COc1ccc(C2C=C(c3ccc(C)c(C)c3)Nc3ncnn32)c(OC)c1OC (configuration not stated) returned HT1080-NT tox inconclusive, IL-1B inflam inh inactive, ALOX12 inh inactive, TDP1 cell noCPT 5.17µM, HT1080 IDH1KD tx inconclusive and DT40 TDP1 CPT 8.2µM.
Screening COc1ccc(CNC(=O)C[C@@H]2C[C@H]3c4cc(NC(=O)NC5CCCC5)ccc4O[C@H]3[C@H](CO)O2)cc1 returned HT1080-NT tox inactive, IL-1B inflam inh inactive, ALOX12 inh inconclusive, TDP1 cell noCPT 13µM, HT1080 IDH1KD tx inactive and DT40 TDP1 CPT inconclusive.
Cc1oc(-c2ccccc2F)nc1CSCC(=O)NCCc1ccccc1 was read as ALOX12 inh inactive, TDP1 cell noCPT 18µM and DT40 TDP1 CPT 13µM.
S=c1nc(-c2ccco2)[nH][nH]1 was read as HT1080-NT tox inactive, IL-1B inflam inh inactive, ALOX12 inh 6.31µM, TDP1 cell noCPT inactive, HT1080 IDH1KD tx inactive and DT40 TDP1 CPT inactive.
For CCN1CC(CN(C)Cc2cn(-c3ccc(C)cc3)nc2-c2ccc(F)cc2)CC1=O (configuration not stated) the results were HT1080-NT tox inactive, IL-1B inflam inh inactive, ALOX12 inh inactive, TDP1 cell noCPT inconclusive, HT1080 IDH1KD tx inactive and DT40 TDP1 CPT inconclusive.
Screening CC(C)CCn1nc(C(=O)NC2CCCc3ccccc32)c2ccccc2c1=O (configuration not stated) returned ALOX12 inh inactive.
Screening CC(=O)Nc1ccc(S(=O)(=O)N2CCC(CCC(=O)Nc3cccc(C)c3)CC2)cc1 returned ALOX12 inh inactive.
`CCN(CC)CCOC(c1ccccc1)c1ccc(C)cc1` (configuration not stated) gave HT1080-NT tox inactive, IL-1B inflam inh inconclusive, ALOX12 inh inactive, TDP1 cell noCPT inconclusive, HT1080 IDH1KD tx inactive and DT40 TDP1 CPT inconclusive.
`Cc1cc(S(=O)(=O)NCc2nc(N3CCCC3)c3cc(Cl)ccc3n2)c(C)s1` gave ALOX12 inh inactive, TDP1 cell noCPT inactive and DT40 TDP1 CPT inactive[9.04 µM].
CCCS(=O)(=O)NCC(=O)N1CCCCCCNC(=O)CC1c1ccccc1 (configuration not stated) was read as ALOX12 inh inactive.
For Cc1ccccc1CN1CC[C@H](c2nnc(-c3ccc(N(C)C)cc3)o2)C1 the results were ALOX12 inh inactive.
Screening COc1ccc2cc(S(=O)(=O)c3cccc(Cl)c3)c(=O)oc2c1 returned ALOX12 inh inactive.
For O=C(CC12CC3CC(CC(C3)C1)C2)NC(=S)NCc1ccccc1 the results were HT1080-NT tox inactive, IL-1B inflam inh inactive, ALOX12 inh 28.2µM, TDP1 cell noCPT 18.4µM, HT1080 IDH1KD tx inactive and DT40 TDP1 CPT inconclusive.
O=C1c2ccccc2NC(c2ccccc2O)N1Cc1ccco1 (configuration not stated) was read as TDP1 cell noCPT 16µM and DT40 TDP1 CPT inconclusive.
COc1cccc(NC(=O)CN(C)C(=O)c2ccc3c(c2)CC(c2ccccc2)OC3=O)c1 (configuration not stated) was read as HT1080-NT tox inactive, IL-1B inflam inh inactive, ALOX12 inh inactive, TDP1 cell noCPT inconclusive, HT1080 IDH1KD tx inactive and DT40 TDP1 CPT inconclusive.
For CCc1ccc(CN(Cc2cn[nH]c2-c2ccc(OC)cc2)C(=O)Nc2ccc(C)c(F)c2)cc1 the results were ALOX12 inh inactive, TDP1 cell noCPT 18µM and DT40 TDP1 CPT 21µM.
O=C1NC2(C=Cc3c(ccc4ccccc34)O2)Oc2ccccc21 (configuration not stated) was read as HT1080-NT tox inactive, IL-1B inflam inh inactive, TDP1 cell noCPT 23.1µM, HT1080 IDH1KD tx inconclusive and DT40 TDP1 CPT 23.1µM.
Screening CNC(=O)c1cc(S(=O)(=O)NC2CCCCCC2)ccc1C returned HT1080-NT tox inactive, IL-1B inflam inh inactive, ALOX12 inh inactive, TDP1 cell noCPT inactive, HT1080 IDH1KD tx inactive and DT40 TDP1 CPT inconclusive.
Screening CCOc1ccc(CN2CCc3nc(N4CCN(c5ccccn5)CC4)ncc3C2)cc1OC returned ALOX12 inh inactive, TDP1 cell noCPT 23µM and DT40 TDP1 CPT 23µM.
For COc1ccc(C(=O)Oc2cc(C)ccc2C(C)C)cc1Br the results were ALOX12 inh inactive.
For C=CCNC(=O)c1cccnc1N1CC2CC(C1)[C@H]1CCCC(=O)N1C2 (some centres not stated) the results were ALOX12 inh inactive.
Screening C=CCC[C@H](Cc1ccc(F)cc1)C(=O)OC[C@@H](C)NC(=O)[C@H](CC=C)CC(=O)NCCO returned HT1080-NT tox inactive, IL-1B inflam inh inactive, ALOX12 inh inactive, TDP1 cell noCPT inconclusive, HT1080 IDH1KD tx inactive and DT40 TDP1 CPT inactive.
Screening Cc1ccc(NC(=O)C(Nc2cccc(C)c2)c2ccccc2)cc1 (configuration not stated) returned HT1080-NT tox inactive, IL-1B inflam inh inactive, ALOX12 inh inactive, TDP1 cell noCPT 18µM, HT1080 IDH1KD tx inactive and DT40 TDP1 CPT inconclusive.
